Bioassay records (PubChem)
Compounds with a hit are over-represented: about 0.93% of the library has one in this group of screens.
F508del corr = correctors of CFTR F508del function in bronchial epithelial cells. AID 720511. 350,000 tested, 0.36% active. CFBE cells, YFP halide quenching; stimulated with forskolin plus potentiator P3; % fluorescence drop versus neutral controls. activity (quench increase), % at 7.58 µM;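 active = mean added fluorescence quench of at least 8% versus neutral control, with both replicates also reaching 8%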;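 note: cells transiently co-express mutant CFTR-F508del with the halide-sensitive YFP; corrector assay measuring rescue of mutant channel to the surface after 24 h compound exposure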
Jurkat NFkB inh = inhibitors of the PMA/ionomycin-induced NF-kB reporter in Jurkat cells; inhibition, % at 4 µM; PMA/ionomycin-induced NF-kB luciferase reporter, luminescence; AID 435003; 330,000 tested, 0.53% active; in the data active = inhibition above about 50%
697 NFkB inh = lowers PMA/ionomycin-induced NF-kB signal in 697 B cells; 697 B-cell NF-kB luciferase reporter, 16 h; inhibition, % at 4 µM; 330,000 tested, 0.33% active; AID 435022; in the data active = inhibition above about 35%
HIF activator = HIF pathway transcriptional activation | AID 1910 | U2OS HRE-luciferase reporter, luminescence; normalized: DMSO 0%, desferrioxamine 100% | 300,000 tested, 0.32% active | activation, % at 7.5 µM (by protocol);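 active = mean activation of at least 10% of the iron chelator positive control signal, with at least half of replicates also reaching 10%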
* marks the source's active call; other numbers are inactive results; . = not tested or not shown; ! = a repeat was not active.

SMILES	F508del corr	Jurkat NFkB inh	697 NFkB inh	HIF activator
CC1(C)Cc2c(C#N)c(SCCC#N)nc(N3CCOCC3)c2CO1	-0.4	-7.4	-5.1	35.2*
C[C@H](CO)N1C[C@H](C)[C@@H](CN(C)CC2CCCCC2)Oc2ccc(NC(=O)NC3CCCCC3)cc2CC1=O	-1.2	.	.	.
C=CCN1C(=O)[C@@]2(O[C@@H](CCn3cc([C@H](O)c4ccccc4)nn3)[C@H]([Si](C)(C)c3ccc(OC)cc3)[C@H]2C)c2cc(N3CCOC3=O)ccc21	12.3*	.	.	.
CCOC1=C/C(=C/c2c(N)n3nc(S(=O)(=O)CC)sc3nc2=O)C=CC1=O	9.9*	-2.6	17.9	-0.5
COc1ccc(Br)cc1/C=N/Nc1cccc(C(=O)O)c1	.	-6.6	-37.3	0.6
CCC(=O)N1CCC2(CC1)CN(Cc1cc(F)ccc1F)[C@H](CO)c1[nH]c3cc(OC)ccc3c12	2.5	.	.	.
C/C=C/c1ccc2c(c1)O[C@@H](CN(C)C(=O)Nc1cccc(F)c1)[C@H](C)CN([C@H](C)CO)S2(=O)=O	8.5*	.	.	.
CC(C)(C)NC(=O)CN(Cc1ccc2c(c1)OCO2)C(=O)CNS(=O)(=O)c1ccc(F)cc1	-2.1	-8.1	8.7	19.2*
CCC(=O)N[C@@H]1C=C[C@@H](CC(=O)NCCN2CCCCC2)O[C@H]1CO	0.6	.	.	.
Cc1nn(C2CCS(=O)(=O)C2)c2nc(C3CC3)cc(C(=O)Nc3cccc(C#N)c3)c12 (stereo not drawn)	8.7*	-23.8	10.7	.
CC(C)(C)NC(=O)COC(=O)c1ccc(Cl)nc1	-0.6	4.6	10.6	71.0*
CC1(C(=O)NCc2ccccc2)Cc2c(-c3ccccc3)ccnc2O1 (stereo not drawn)	1.8	.	.	.
O=C(O)C1(C(=O)O)CCCC1	1.3	.	.	.
C[C@H](O)C#Cc1cnc2c(c1)C(=O)N([C@H](C)CO)C[C@@H](C)[C@H](CN(C)C(=O)CC1CC1)O2	-1.4	.	.	.
COc1ccc(NC(=O)CSc2nnc(Cc3cccs3)n2C)cc1	10.3*	-3.9	-15.4	0.2
O=C(OCc1ccc(Br)cc1)c1cc([N+](=O)[O-])ccc1N1CCOCC1	8.4*	.	.	.
CCS(=O)(=O)Nc1ccc2c(c1)C(=O)N(C)[C@H]1CC[C@H](CC(=O)NC)O[C@@H]1CO2	1.2	.	.	.
CCN(CC)CCCNC(=O)C1c2ccccc2C(=O)N(C)C1c1ccc(OC)cc1 (stereo not drawn)	.	-5.9	17.4	795.0*
O=C(NCCc1ccccc1)c1cc2sccc2n1Cc1ccccc1	.	-15.8	11.9	74.6*
COc1cccc(C(=O)Cn2c(NCCO)nc3ccccc32)c1	.	13.0	7.2	0.0
CC1=NC(C#N)=C(C#N)NC(C)(C)C1	0.5	6.1	7.2	28.4*
Cc1ccc(NC(=O)C(c2ccccc2)C2CCCC2)cc1 (stereo not drawn)	1.4	.	.	-0.4
CCN(CC)S(=O)(=O)c1cc(OC)ccc1N=Nc1ccc(O)c2ncccc12	0.2	16.1	8.0	3.5
CN(C)c1ccc(/C=C/c2cc[n+](C)cc2)cc1	.	25.8	-10.4	-0.3
O=C(CCc1ccccc1)NC(c1cccs1)c1cc(Cl)c2cccnc2c1O (stereo not drawn)	-3.5	.	.	101.7*
SMILES	F508del corr	Jurkat NFkB inh	697 NFkB inh	HIF activator
CC(C)C#Cc1ccc2c(c1)O[C@@H](CN(C)C(=O)c1cccnc1)[C@@H](C)CN([C@@H](C)CO)S2(=O)=O	0.0	.	.	.
COc1ccc2c3c([nH]c2c1)[C@H](CO)N(S(C)(=O)=O)CC31CCN(Cc2cccc(F)c2)CC1	8.3*	.	.	.
O=C(NCCc1ccccc1)[C@H]1N[C@H]2c3ccc(-c4ccccc4)c(=O)n3C[C@H]2[C@@H]1CO	1.4	.	.	.
COC(=O)c1cc2c(=O)c3ccccc3oc2nc1/C=C/N(C)C	28.1*	.	.	0.2
C[C@@H]1CN([C@@H](C)CO)C(=O)c2cccc(NS(=O)(=O)c3ccc(Cl)cc3)c2O[C@H]1CN(C)CC1CC1	-0.4	.	.	.
COc1ccc(C(=O)COC(=O)c2ccc(N(C)C)cc2)cc1	-1.7	-51.4	12.6	2.3
COc1ccc(N2C(=O)[C@@H]3C(c4cccnc4)=NO[C@@H]3C2=O)cc1	-1.6	-3.3	9.5	29.5*
Cc1noc(C)c1S(=O)(=O)Nc1ccc2c(c1)C(=O)N([C@H](C)CO)C[C@H](C)[C@@H](CN(C)CC1CCCCC1)OCCCC[C@H](C)O2	1.5	.	.	.
COc1ccc(S(=O)(=O)N2CC[C@@H]3[C@@H](CO)Nc4ccc(C5=CCCCC5)cc4[C@@H]32)cc1	9.0*	.	.	.
CCOC(=O)C(NC(C)=O)(N1CCOCC1)C(F)(F)F (stereo not drawn)	.	-16.7	-20.7	49.5*
CC(=O)N1CCC(=NNc2nc3ccccc3[nH]2)CC1	0.7	-27.5	-10.2	22.1*
C=CCN=c1scc(C)n1/N=C/c1ccc(O)c(O)c1	10.6*	-3.5	-130.0	3.1
Cc1ccc(Nc2c(-c3ccccn3)nc3ccc(C)cn23)cc1	-1.0	-4.5	-14.7	122.3*
O=c1cc(-c2ccc(O)c(O)c2)oc2cc(O)cc(O)c12	8.0*	19.1	-192.0	4.8
O=C(C[C@H]1C=C[C@@H](NC(=O)c2ccccc2)[C@@H](CO)O1)NCCc1ccncc1	-1.0	.	.	.
Clc1ccc(-n2nnnc2-c2ccccc2)cc1	.	-3.0	5.5	.
COc1ccc(C(NC(=O)c2cccnc2)c2cc(Cl)c3cccnc3c2O)cc1OC (stereo not drawn)	.	-4.3	1.6	11.9*
COCCNC(=O)C1CCCN(C(=O)c2cc(-c3cccs3)oc2C)CC1 (stereo not drawn)	13.3*	.	.	.
O=C(NC(=S)NNC(=O)c1ccccc1O)c1ccccc1	1.2	12.7	-15.9	-0.5
O=C(N[C@@H]1CC[C@H](CCNC(=O)C2CCC2)O[C@@H]1CO)c1ccccn1	0.5	.	.	.
Cc1ccc2nc(-c3ccncc3)c(Nc3ccccc3)n2c1	1.4	-6.6	-1.7	0.5
COCC(=O)N1CC2(CCN(Cc3ccccc3)CC2)c2c([nH]c3cc(OC)ccc23)[C@H]1CO	12.8*	.	.	.
OCCNc1c2ccccc2nc2ccccc12	3.9	35.0	19.7	24.3*
CCOc1ccc(N(CC)C(=O)COc2cc(=O)n(C)c3ccccc23)cc1	8.8*	-6.2	-6.4	-0.2
O=C(NNC(=O)c1cccnc1SCc1cccc([N+](=O)[O-])c1)c1ccccn1	-2.8	-5.0	-37.0	29.9*
SMILES	F508del corr	Jurkat NFkB inh	697 NFkB inh	HIF activator
CCN1/C(=C/c2ccc3cc(C)cc(C)c3[n+]2CC)Sc2cc(C)ccc21	65.0*	.	.	.
CC(=O)OCC(=O)NCCCOc1cccc(CN2CCCCC2)c1	8.3*	-2.0	-3.7	-0.3
Cc1ccc(/C=N/NC(=O)c2ccc(Br)o2)s1	.	-27.5	-60.1	9.9*
C[C@@H]1CN([C@H](C)CO)C(=O)Cc2cc(NS(=O)(=O)c3cccs3)ccc2O[C@@H]1CN(C)S(=O)(=O)c1cccs1	-1.1	.	.	.
O=C(CN1CCN(S(=O)(=O)c2ccccc2)CC1)Nc1ccccc1Cl	8.5*	3.6	2.2	-0.6
CC(C)C[C@H]1CN([C@@H](Cc2ccc(O)cc2)CN2CCC[C@@H]2CN2C(=O)C(=O)NC[C@@H]2Cc2ccccc2)C(=O)C(=O)N1CC1CCCCCC1	1.7	.	.	.
O=C(C[C@H]1C[C@@H]2c3cc(NC(=O)c4cccnc4)ccc3O[C@@H]2[C@@H](CO)O1)NCC(F)(F)F	-3.1	.	.	.
COCCNC(=O)NC12CC3(C)CC(C)(CC(C)(C3)C1)C2	10.1*	0.4	10.7	0.0
COc1ccc(NC(=O)N(C)C[C@@H]2Oc3cc(C#CCC(C)C)ccc3S(=O)(=O)N([C@H](C)CO)C[C@@H]2C)cc1	9.2*	.	.	.
C[C@H]1CN([C@@H](C)CO)C(=O)c2cc(C#CC3CC3)cnc2O[C@@H]1CN(C)C(=O)c1ccc(F)cc1	2.1	.	.	.
